Test results: the supplement of paper PMC7411054
Structures can show the parent of a compound that is named as a salt.

Assays:
Experiment in all cases: phenotypically active (imaging signature differs from DMSO and reproducible) at any of 0.3-9 uM (binary (1 = active, 0 = inactive)); higher = active
Conditions in all cases: treatment time: 24 h
A549-ACTB-RAB5A = system: A549-ACTB-RAB5A
How it was run: (§1)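 Fifteen gene-edited A549, HepG2 and WPMY1 reporter lines (BFP segmentation plus GFP and RFP/FusionRed markers) were treated at 0.3, 1, 3 or 9 µM for 24 h, four wells each, then imaged live. Live-cell features per well were normalised to DMSO control wells. Deviation required ≥3 of 4 wells beyond the 95th percentile of DMSO Euclidean distances, and reproducibility required median replicate Pearson correlation above the 95th percentile of non-replicates. Phenotypic activity needed both criteria.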

A549-CANX-COX4 = system: A549-CANX-COX4
How it was run: as §1

A549-GM130-SQSTM1 = system: A549-GM130-SQSTM1
How it was run: as §1

A549-TP53BP1-CLTA = system: A549-TP53BP1-CLTA
How it was run: as §1

A549-TUBA1B-RELA = system: A549-TUBA1B-RELA
How it was run: as §1

HepG2-ACTB-RAB5A = system: HepG2-ACTB-RAB5A
How it was run: as §1

HepG2-CANX-COX4 = system: HepG2-CANX-COX4
How it was run: as §1

HepG2-GM130-SQSTM1 = system: HepG2-GM130-SQSTM1
How it was run: as §1

HepG2-TP53BP1-CLTA = system: HepG2-TP53BP1-CLTA
How it was run: as §1

HepG2-TUBA1B-RELA = system: HepG2-TUBA1B-RELA
How it was run: as §1

WPMY1-ACTB-RAB5A = system: WPMY1-ACTB-RAB5A
How it was run: as §1

WPMY1-CANX-COX4 = system: WPMY1-CANX-COX4
How it was run: as §1

WPMY1-GM130-SQSTM1 = system: WPMY1-GM130-SQSTM1
How it was run: as §1

WPMY1-TP53BP1-CLTA = system: WPMY1-TP53BP1-CLTA
How it was run: as §1

WPMY1-TUBA1B-RELA = system: WPMY1-TUBA1B-RELA
How it was run: as §1

Measured: phenotypically active

Cc1cc(/N=N/c2cc(S(=O)(=O)O)c(C)cc2C)c(N)cc1O [Ischemin sodium salt]
inactive: A549-ACTB-RAB5A 0 | A549-CANX-COX4 0 | A549-GM130-SQSTM1 0 | A549-TP53BP1-CLTA 0 | A549-TUBA1B-RELA 0 | HepG2-ACTB-RAB5A 0 | HepG2-CANX-COX4 0 | HepG2-GM130-SQSTM1 0 | HepG2-TP53BP1-CLTA 0 | HepG2-TUBA1B-RELA 0 | WPMY1-ACTB-RAB5A 0 | WPMY1-CANX-COX4 0 | WPMY1-GM130-SQSTM1 0 | WPMY1-TP53BP1-CLTA 0 | WPMY1-TUBA1B-RELA 0

O=C(Nc1cccnc1)c1cc(-c2ccnc(F)c2)ccc1OCc1ccccc1
inactive: A549-ACTB-RAB5A 0 | A549-CANX-COX4 0 | A549-GM130-SQSTM1 0 | A549-TP53BP1-CLTA 0 | A549-TUBA1B-RELA 0 | HepG2-ACTB-RAB5A 0 | HepG2-CANX-COX4 0 | HepG2-GM130-SQSTM1 0 | HepG2-TP53BP1-CLTA 0 | HepG2-TUBA1B-RELA 0 | WPMY1-ACTB-RAB5A 0 | WPMY1-CANX-COX4 0 | WPMY1-GM130-SQSTM1 0 | WPMY1-TP53BP1-CLTA 0 | WPMY1-TUBA1B-RELA 0

NCCCC[C@H](N[C@@H](CCc1ccccc1)C(=O)O)C(=O)N1CCC[C@H]1C(=O)O [lisinopril]
inactive: A549-ACTB-RAB5A 0 | A549-CANX-COX4 0 | A549-GM130-SQSTM1 0 | A549-TP53BP1-CLTA 0 | A549-TUBA1B-RELA 0 | HepG2-ACTB-RAB5A 0 | HepG2-CANX-COX4 0 | HepG2-GM130-SQSTM1 0 | HepG2-TP53BP1-CLTA 0 | HepG2-TUBA1B-RELA 0 | WPMY1-ACTB-RAB5A 0 | WPMY1-CANX-COX4 0 | WPMY1-GM130-SQSTM1 0 | WPMY1-TP53BP1-CLTA 0 | WPMY1-TUBA1B-RELA 0

CCCCc1nc(Cl)c(CO)n1Cc1ccc(-c2ccccc2-c2nnn[nH]2)cc1 [losartan]
inactive: A549-ACTB-RAB5A 0 | A549-CANX-COX4 0 | A549-GM130-SQSTM1 0 | A549-TP53BP1-CLTA 0 | A549-TUBA1B-RELA 0 | HepG2-ACTB-RAB5A 0 | HepG2-CANX-COX4 0 | HepG2-GM130-SQSTM1 0 | HepG2-TP53BP1-CLTA 0 | HepG2-TUBA1B-RELA 0 | WPMY1-ACTB-RAB5A 0 | WPMY1-CANX-COX4 0 | WPMY1-GM130-SQSTM1 0 | WPMY1-TP53BP1-CLTA 0 | WPMY1-TUBA1B-RELA 0

C(=C/c1ccccc1)/CN1CCN(C(c2ccccc2)c2ccccc2)CC1 [cinnarazine]
inactive: A549-ACTB-RAB5A 0 | A549-CANX-COX4 0 | A549-GM130-SQSTM1 0 | A549-TP53BP1-CLTA 0 | A549-TUBA1B-RELA 0 | HepG2-ACTB-RAB5A 0 | HepG2-CANX-COX4 0 | HepG2-GM130-SQSTM1 0 | HepG2-TP53BP1-CLTA 0 | HepG2-TUBA1B-RELA 0 | WPMY1-ACTB-RAB5A 0 | WPMY1-CANX-COX4 0 | WPMY1-GM130-SQSTM1 0 | WPMY1-TP53BP1-CLTA 0 | WPMY1-TUBA1B-RELA 0

O=C1CN2Cc3c(ccc(Cl)c3Cl)N=C2N1 [Anagrelide hydrochloride]
inactive: A549-ACTB-RAB5A 0 | A549-CANX-COX4 0 | A549-GM130-SQSTM1 0 | A549-TP53BP1-CLTA 0 | A549-TUBA1B-RELA 0 | HepG2-ACTB-RAB5A 0 | HepG2-CANX-COX4 0 | HepG2-GM130-SQSTM1 0 | HepG2-TP53BP1-CLTA 0 | HepG2-TUBA1B-RELA 0 | WPMY1-ACTB-RAB5A 0 | WPMY1-CANX-COX4 0 | WPMY1-GM130-SQSTM1 0 | WPMY1-TP53BP1-CLTA 0 | WPMY1-TUBA1B-RELA 0

CCCCCCOc1cc2c(cc1N(C)c1ncc(C(=O)O)cn1)C(C)(C)CCC2(C)C
inactive: A549-ACTB-RAB5A 0 | A549-CANX-COX4 0 | A549-GM130-SQSTM1 0 | A549-TP53BP1-CLTA 0 | A549-TUBA1B-RELA 0 | HepG2-ACTB-RAB5A 0 | HepG2-CANX-COX4 0 | HepG2-GM130-SQSTM1 0 | HepG2-TP53BP1-CLTA 0 | HepG2-TUBA1B-RELA 0 | WPMY1-ACTB-RAB5A 0 | WPMY1-CANX-COX4 0 | WPMY1-GM130-SQSTM1 0 | WPMY1-TP53BP1-CLTA 0 | WPMY1-TUBA1B-RELA 0

CC(C)(C#N)c1cc(Cn2cncn2)cc(C(C)(C)C#N)c1 [Anastrozole]
inactive: A549-ACTB-RAB5A 0 | A549-CANX-COX4 0 | A549-GM130-SQSTM1 0 | A549-TP53BP1-CLTA 0 | A549-TUBA1B-RELA 0 | HepG2-ACTB-RAB5A 0 | HepG2-CANX-COX4 0 | HepG2-GM130-SQSTM1 0 | HepG2-TP53BP1-CLTA 0 | HepG2-TUBA1B-RELA 0 | WPMY1-ACTB-RAB5A 0 | WPMY1-CANX-COX4 0 | WPMY1-GM130-SQSTM1 0 | WPMY1-TP53BP1-CLTA 0 | WPMY1-TUBA1B-RELA 0

CC1=Nc2ccc(Cl)cc2S(=O)(=O)N1 [diazoxide]
inactive: A549-ACTB-RAB5A 0 | A549-CANX-COX4 0 | A549-GM130-SQSTM1 0 | A549-TP53BP1-CLTA 0 | A549-TUBA1B-RELA 0 | HepG2-ACTB-RAB5A 0 | HepG2-CANX-COX4 0 | HepG2-GM130-SQSTM1 0 | HepG2-TP53BP1-CLTA 0 | HepG2-TUBA1B-RELA 0 | WPMY1-ACTB-RAB5A 0 | WPMY1-CANX-COX4 0 | WPMY1-GM130-SQSTM1 0 | WPMY1-TP53BP1-CLTA 0 | WPMY1-TUBA1B-RELA 0

CCOc1cc(CC(=O)N[C@@H](CC(C)C)c2ccccc2N2CCCCC2)ccc1C(=O)O [repaglinide]
inactive: A549-ACTB-RAB5A 0 | A549-CANX-COX4 0 | A549-GM130-SQSTM1 0 | A549-TP53BP1-CLTA 0 | A549-TUBA1B-RELA 0 | HepG2-ACTB-RAB5A 0 | HepG2-CANX-COX4 0 | HepG2-GM130-SQSTM1 0 | HepG2-TP53BP1-CLTA 0 | HepG2-TUBA1B-RELA 0 | WPMY1-ACTB-RAB5A 0 | WPMY1-CANX-COX4 0 | WPMY1-GM130-SQSTM1 0 | WPMY1-TP53BP1-CLTA 0 | WPMY1-TUBA1B-RELA 0

O=C1CCc2cc(OCCCCc3nnnn3C3CCCCC3)ccc2N1 [Cilostazol]
inactive: A549-ACTB-RAB5A 0 | A549-CANX-COX4 0 | A549-GM130-SQSTM1 0 | A549-TP53BP1-CLTA 0 | A549-TUBA1B-RELA 0 | HepG2-ACTB-RAB5A 0 | HepG2-CANX-COX4 0 | HepG2-GM130-SQSTM1 0 | HepG2-TP53BP1-CLTA 0 | HepG2-TUBA1B-RELA 0 | WPMY1-ACTB-RAB5A 0 | WPMY1-CANX-COX4 0 | WPMY1-GM130-SQSTM1 0 | WPMY1-TP53BP1-CLTA 0 | WPMY1-TUBA1B-RELA 0

CCn1c(=O)c2cc(C(N)=O)c(N)nc2n(C2CC2)c1=O
inactive: A549-ACTB-RAB5A 0 | A549-CANX-COX4 0 | A549-GM130-SQSTM1 0 | A549-TP53BP1-CLTA 0 | A549-TUBA1B-RELA 0 | HepG2-ACTB-RAB5A 0 | HepG2-CANX-COX4 0 | HepG2-GM130-SQSTM1 0 | HepG2-TP53BP1-CLTA 0 | HepG2-TUBA1B-RELA 0 | WPMY1-ACTB-RAB5A 0 | WPMY1-CANX-COX4 0 | WPMY1-GM130-SQSTM1 0 | WPMY1-TP53BP1-CLTA 0 | WPMY1-TUBA1B-RELA 0
